# PubChem BioAssay AID2073 (Sanford-Burnham Center for Chemical Genomics, 2009)
# The whole screen tested about 290,000 compounds, of which about 570 (0.2%) were called active. Not shown: some 1% with an inconclusive outcome. This is one part of a sample in which actives are shown more often than they occur. Rule as the data show it: active = inhibition mostly above about 51% (no sharp cut-off); inconclusive = no clear call, values can overlap the other calls; inactive = mostly below about 53%.
# Molecular target: Voltage-dependent N-type calcium channel subunit alpha-1B (Homo sapiens) (UniProt Q00975)
# Experiment: disruptors of CaV2.2 binding to Mint1 – biochemical, HTRF (AID 2073)
# Settings: HTRF protein-protein interaction, Mint1-CaV2.2, at 20 µM, stronger effect = higher value
# [1] = measured here: average of repeat tests
# Voltage-dependent N-type calcium channel subunit alpha-1B (Homo sapiens), sequence (Q00975 whole entry, looked up): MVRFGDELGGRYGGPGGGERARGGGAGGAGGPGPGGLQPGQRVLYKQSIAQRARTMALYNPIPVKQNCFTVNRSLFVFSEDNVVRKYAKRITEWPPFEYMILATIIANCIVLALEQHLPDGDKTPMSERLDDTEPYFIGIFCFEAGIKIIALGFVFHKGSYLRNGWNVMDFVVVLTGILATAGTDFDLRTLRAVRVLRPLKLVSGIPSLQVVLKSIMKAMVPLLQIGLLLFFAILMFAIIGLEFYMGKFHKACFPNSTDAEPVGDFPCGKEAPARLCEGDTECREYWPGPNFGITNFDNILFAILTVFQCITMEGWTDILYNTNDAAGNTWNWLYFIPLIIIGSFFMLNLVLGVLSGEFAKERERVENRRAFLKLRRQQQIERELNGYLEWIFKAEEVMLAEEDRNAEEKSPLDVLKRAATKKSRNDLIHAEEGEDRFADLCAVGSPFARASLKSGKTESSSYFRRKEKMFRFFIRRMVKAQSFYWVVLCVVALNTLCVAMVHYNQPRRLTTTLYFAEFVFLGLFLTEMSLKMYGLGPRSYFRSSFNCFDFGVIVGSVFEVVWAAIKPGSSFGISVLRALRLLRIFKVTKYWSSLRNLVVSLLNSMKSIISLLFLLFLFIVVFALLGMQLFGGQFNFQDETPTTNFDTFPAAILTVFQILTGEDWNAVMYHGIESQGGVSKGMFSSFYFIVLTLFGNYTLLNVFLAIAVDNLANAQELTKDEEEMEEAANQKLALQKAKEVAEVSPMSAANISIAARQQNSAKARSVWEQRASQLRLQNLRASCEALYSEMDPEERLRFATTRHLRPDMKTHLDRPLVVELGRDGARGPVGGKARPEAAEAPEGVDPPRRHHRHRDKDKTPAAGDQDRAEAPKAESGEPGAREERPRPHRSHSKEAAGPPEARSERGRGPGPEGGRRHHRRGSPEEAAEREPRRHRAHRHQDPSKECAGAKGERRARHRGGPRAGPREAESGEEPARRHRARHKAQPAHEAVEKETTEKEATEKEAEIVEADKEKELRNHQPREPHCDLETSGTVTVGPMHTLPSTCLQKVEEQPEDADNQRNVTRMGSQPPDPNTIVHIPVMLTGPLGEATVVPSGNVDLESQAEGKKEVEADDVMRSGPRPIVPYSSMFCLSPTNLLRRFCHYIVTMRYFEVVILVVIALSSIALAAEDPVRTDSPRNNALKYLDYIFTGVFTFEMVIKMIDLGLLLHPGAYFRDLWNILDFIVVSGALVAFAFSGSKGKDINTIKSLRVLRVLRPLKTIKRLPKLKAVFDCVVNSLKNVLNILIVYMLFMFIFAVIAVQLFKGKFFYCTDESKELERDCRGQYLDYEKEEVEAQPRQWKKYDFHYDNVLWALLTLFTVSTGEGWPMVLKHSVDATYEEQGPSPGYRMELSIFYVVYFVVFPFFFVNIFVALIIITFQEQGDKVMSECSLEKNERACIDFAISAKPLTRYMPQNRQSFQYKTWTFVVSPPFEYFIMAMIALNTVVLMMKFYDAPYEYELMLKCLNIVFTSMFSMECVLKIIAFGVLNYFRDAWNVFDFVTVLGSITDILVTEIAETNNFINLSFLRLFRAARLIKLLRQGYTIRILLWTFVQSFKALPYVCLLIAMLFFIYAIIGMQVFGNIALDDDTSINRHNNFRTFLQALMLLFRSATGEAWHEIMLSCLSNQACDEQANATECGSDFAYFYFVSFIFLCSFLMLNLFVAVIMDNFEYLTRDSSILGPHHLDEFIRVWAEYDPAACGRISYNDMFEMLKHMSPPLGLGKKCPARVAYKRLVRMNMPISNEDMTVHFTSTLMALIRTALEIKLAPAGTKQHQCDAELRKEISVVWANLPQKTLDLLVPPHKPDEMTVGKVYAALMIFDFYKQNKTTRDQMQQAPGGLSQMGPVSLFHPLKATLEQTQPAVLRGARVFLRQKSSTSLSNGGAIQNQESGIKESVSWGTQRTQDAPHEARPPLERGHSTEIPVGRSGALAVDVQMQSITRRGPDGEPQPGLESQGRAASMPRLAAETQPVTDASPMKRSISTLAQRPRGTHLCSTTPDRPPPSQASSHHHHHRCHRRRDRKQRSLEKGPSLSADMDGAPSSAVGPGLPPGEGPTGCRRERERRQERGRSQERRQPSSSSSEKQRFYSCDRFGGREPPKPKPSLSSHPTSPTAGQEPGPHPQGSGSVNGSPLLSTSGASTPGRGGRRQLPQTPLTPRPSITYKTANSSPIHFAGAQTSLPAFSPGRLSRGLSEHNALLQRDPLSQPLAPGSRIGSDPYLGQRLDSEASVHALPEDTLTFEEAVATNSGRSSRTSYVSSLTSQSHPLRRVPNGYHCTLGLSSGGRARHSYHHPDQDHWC
Structure (SMILES),inhibition,inhibition [1] [%]
CC1=CC(=O)c2c(O)ccc(O)c2C1=O,85.1% (active),
NCCOc1ccc(C2CCCCC2)cc1,-11.4% (inactive),
COc1ccccc1-c1nnc(SCC(=O)NCc2cccs2)n1N,-0.4% (inactive),
C[C@H]1c2cccc(O)c2C(O)=C2C(=O)[C@]3(O)C(O)=C(C(N)=O)C(=O)[C@@H](N(C)C)[C@@H]3[C@@H](O)[C@@H]21,13.4% (inactive),
Cc1cc(C)cc(NC(=O)CCC(=O)N2CCSc3ccccc32)c1,-4.1% (inactive),
Cc1cc(C)c2nc(-c3ccccn3)cc(C(=O)Nc3ccc(S(=O)(=O)Nc4cc(C)on4)cc3)c2c1,39.7% (inactive),
O=C(CCCSc1ccccc1)Nc1nc(-c2ccco2)c(-c2ccco2)s1,71.8% (inactive),-7.2
O=C(NCCCN1CCOCC1)c1sc2cc(Cl)ccc2c1Cl,-10.3% (inactive),
Cn1nc(C(F)(F)F)c(-c2ccc(Br)cc2)c1NC(=O)c1nccnc1C(=O)O,0.4% (inactive),
c1cnc(-c2noc(CN3CCN(C4C5CC6CC(C5)CC4C6)CC3)n2)cn1 (stereo unspecified),-1.9% (inactive),
COC(=O)C1C(O)=C(C=NC2CCCCC2)C(=O)CC1(C)C (stereo unspecified),10.7% (inactive),
Nc1c(C(=O)N/N=C/c2ccccc2Cl)oc2nc(-c3ccccc3)cc(-c3ccco3)c12,45.6% (inactive),
Cc1cccc(C)c1N1C(=O)CC(N(O)c2ccccc2)C1=O (stereo unspecified),4.8% (inactive),
CS(=O)(=O)N(CC(=O)Nc1ccc2c(c1)OCCO2)Cc1ccc(Cl)cc1,-3.3% (inactive),
Cc1ccc(C(=O)NCCCN2CCOCC2)cc1Cl,4.3% (inactive),
COc1ccc2c(c1)CCc1cc(C(=O)N3CCN(c4ccc(N5CCOCC5)nn4)CC3)sc1-2,13.6% (inactive),
Cc1ccc(-n2ncc3c2CCCC3NC(=O)CCc2c(C)noc2C)cc1C (stereo unspecified),16.6% (inactive),
Cc1cc(-c2csc(NC(=O)c3ccc(C#N)cc3)n2)c(C)n1Cc1ccccc1,31.3% (inactive),
O=C1CC(c2ccco2)Cc2nc(Nc3nc(-c4ccccc4)c4ccccc4n3)ncc21 (stereo unspecified),52.4% (active),
CCOc1cccc2sc(Nc3nc4ccc(NC(C)=O)cc4s3)nc12,28.4% (inactive),
Cc1ccc(N=c2sc(C)c(C)n2C)cc1,-35.3% (inactive),
N=C1C(c2nc3ccccc3[nH]2)=C(O)CN1NC(=O)c1c[nH]c2ccccc12,2.4% (inactive),
O=C(NCCc1c[nH]c2ccccc12)C(F)(F)C(F)F,-6.3% (inactive),

Structure (SMILES),inhibition,inhibition [1] [%]
Cc1ccc(N2CCN(C(=S)Nc3ccccc3C)CC2)cc1,-9.9% (inactive),
Cc1ccc2c(c1C)NC(C(=O)O)C1CC=CC21 (stereo unspecified),42.8% (inactive),
O=S(=O)(NCC1CCCO1)c1ccc(Oc2ccccc2)cc1 (stereo unspecified),8.9% (inactive),
Cc1cc(Br)ccc1OCCN1CCCC1,1.2% (inactive),
COc1cccc(NC(=O)c2ccc(-c3ccccc3[N+](=O)[O-])o2)c1,52.1% (inactive),1.4
CN(C)C(=O)c1ccc(NC(=O)CSc2nc3ccccc3[nH]2)cc1,-1.1% (inactive),
CC1(C)CC(=O)C=C(NNC(=O)C2CCCCC2)C1,1.6% (inactive),
O=C(CCl)Nc1nc(-c2ccco2)c(-c2ccco2)s1,66% (active),
COc1cc(/C=C/c2ccc3cccc(O)c3n2)cc(OC)c1OC,24.9% (inactive),
N#C/C(=C/c1ccc(N2CCOCC2)o1)c1ccc(Br)cc1,39.6% (inactive),
O=c1cc(O)c2sc(Nc3cccc(C(F)(F)F)c3)nc2[nH]1,66.6% (active),
COCCCNC(=O)c1cc2c(-c3ccc(Cl)cc3)nn(C)c2s1,13% (inactive),
COc1ccc(N2C(=O)C(Cl)=C(Oc3cccc(OC)c3)C2=O)cc1,56.7% (active),
Cn1cc([N+](=O)[O-])c(C(=O)NCc2ccco2)n1,-1.5% (inactive),
CC(C)CC(=O)N1CC(C)N(C(=O)CC(C)C)CC1C (stereo unspecified),4.2% (inactive),
CC1CN(C(=O)CCCN2C(=O)c3ccccc3C2=O)CC(C)O1 (stereo unspecified),-7.3% (inactive),
COc1ccc(/C=C/C(=O)N/C(=C\c2ccco2)C(=O)NCCc2nc3ccccc3[nH]2)cc1,4.5% (inactive),
CC1CN(S(=O)(=O)c2ccccc2)C(C)CN1S(=O)(=O)c1ccccc1 (stereo unspecified),2.3% (inactive),
CCS(=O)(=O)N1CCCC(C(=O)N2CCc3ccccc3C2)C1 (stereo unspecified),0% (inactive),
CNC(=S)N(CCc1cccc(C)c1)Cc1cc2cc(OC)c(OC)cc2[nH]c1=O,46.2% (inactive),
COc1cc(/C=C/c2ccc3cccc(O)c3n2)ccc1O,21.1% (inactive),
Cc1nc2ncccn2c1-c1csc(Nc2ccc(O)cc2)n1,25% (inactive),
COc1ccccc1CNc1cc(CSc2ccc(Cl)cc2)nc(C)n1,-1.5% (inactive),

Structure (SMILES),inhibition,inhibition [1] [%]
O=C(Nc1ccc(Cc2ccc(NC(=O)N3CCOCC3)cc2)cc1)N1CCOCC1,3.3% (inactive),
COc1cc2c(cc1NC(=O)C(C)OC(=O)c1ccc(S(=O)(=O)Nc3ccccc3Cl)cc1)oc1ccccc12 (stereo unspecified),56.6% (active),
Cc1ccc([N+](=O)[O-])cc1N,0% (inactive),
COc1cc(N=c2ssnc2Cl)c(OC)cc1Cl,46.5% (inactive),
COc1cccc2[nH]c3ccccc3c(=O)c12,30.8% (inactive),
CN(c1ccccc1)c1ccc(/C=C(\CCC(=O)O)c2nc3ccccc3s2)cc1[N+](=O)[O-],54.7% (active),
COCCn1c(=NC(=O)c2cc(Cl)sc2Cl)sc2cc(S(N)(=O)=O)ccc21,38.7% (inactive),
Cc1cc(-c2ccc(S(=O)(=O)N(C)Cc3ccccc3)cc2)on1,9% (inactive),
COc1ccccc1NC(=O)C1=C(C)NC(=O)NC1c1ccccc1F (stereo unspecified),6.4% (inactive),
CC(C)CNC(=O)CSc1nc(-c2cccs2)cc(C(F)(F)F)n1,16.7% (inactive),
Cc1ccc(N=C2NC(=O)/C(=C/C=C/c3ccco3)S2)cc1C,76% (active),
CCOc1cc(C(=O)O)cc(Cl)c1OC,0.7% (inactive),
COc1cccc(C2CC(=O)N3CN(c4cccc(Cl)c4C)CSC3=C2C#N)c1OC (stereo unspecified),73.5% (active),
Cc1ccc(N=C2NC(=O)/C(=C/C=C/c3ccco3)S2)cc1,36.2% (inactive),
O=C(CC1C(=O)NCCN1Cc1cccc(F)c1)NCCCOc1cccnc1 (stereo unspecified),0.9% (inactive),
N#CCCN1CCCN(CCC#N)CCN(CCC#N)CCCN(CCC#N)CC1,-13.6% (inactive),
CCCCc1ccc(-c2csc(/C(C#N)=C\c3ccco3)n2)cc1,57.8% (active),
CC(=O)Nc1ccc(/C=N/Nc2ccc(C(=O)c3c(C)cc4ccccn34)cc2[N+](=O)[O-])cc1,50.4% (inactive),29.6
COC(=O)c1ccccc1NC(=O)COc1ccc(S(=O)(=O)N2CCCC2)cc1C,6.4% (inactive),
COc1ccc(/C=C/C(=O)NC(=S)Nc2cc3oc4ccccc4c3cc2OC)cc1,0.7% (inactive),
COc1ccccc1CN(C)C(=O)c1cnc(C)cn1,5.7% (inactive),
CCn1cc(C(=O)Nc2ccc(F)c(F)c2)cn1,8.5% (inactive),
